Results filed as inconclusive are left out. The source made the active and inactive calls. Unless noted, the call rests on the fitted dose curve; in most records, active means well fitted curve in the direction sought with a large enough effect; inconclusive means small, poorly fitted or top-dose-only effect, or another doubt; inactive means no such curve, though single readings can be large; an effect the other way counts as inactive or inconclusive.
What was measured:
[1] = NCATS anti-infectives library activity on HEK293 viability as a counter-qHTS vs the C. elegans viability qHTS (AID 1745854); further: on the % scale 0 is the no-effect control and ±100 the full control effect
Procedure, shortened: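 CellTiter-Glo luminescence, read on a CCD imager, scored viability of HEK293 cells after 24 hr compound exposure at 37C. Library tested in several concentrations, 1:5 steps, up to 41.7 uM; digitonin served as control.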

[2] = target: DNA repair nuclease/redox regulator APEX1 (Homo sapiens) (UniProt P27695); test: qHTS Validation Assay for Inhibitors of the Human Apurinic/apyrimidinic Endonuclease 1 (APE1) (AID 1705;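 further: TAMRA fluorescence gain over two minutes as APE1 cuts a quenched THF abasic duplex; series mostly up to about 57 µM; on the % scale 0 is the no-effect control and ±100 the full control effect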)
Procedure, shortened: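 Human APE1 was preincubated with compound for 15 min at room temperature, then 50 nM (final) THF-abasic double-stranded DNA substrate bearing 5'-TAMRA and 3'-BHQ-2 was added. Incision-driven fluorescence rise (ex 525/em 598 nm) was read kinetically.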

[3] = Counterscreen for APE1 Inhibitors: Fluorescent Dye Displacement Validation Assay (AID 1707);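 further: plate controls were ThO with dsDNA and no compound for no effect and ThO without dsDNA for full effect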
Procedure, shortened: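 Signal: ThO fluorescence (ex 480 nm/em 540 nm) on binding 50 nM dsDNA; displacement by test compound reduces it. Conditions: 250 nM dye, 50 mM Tris-HCl pH7.5, 2 mM MgCl2, 50mM NaCl, 0.01% Tween-20.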

[4] = target: Endonuclease 4 (Escherichia coli (strain K12)) (UniProt P0A6C1); test: Counterscreen for APE1 Inhibitors: qHTS Validation Assay for Inhibitors of Endonuclease IV (AID 1708); further: on the % scale 0 is the no-effect control and ±100 the full control effect
Procedure, shortened: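 Measured as reaction progress, the fluorescence gain between first and third kinetic reads after adding 50 nM TAMRA/BHQ-2 THF duplex to 2 nM enzyme preincubated 15 min with compound; 2 mM MgCl2, pH 7.5.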

[5] = qHTS for differential inhibitors of proliferation of Plasmodium falciparum line 7G8 (AID 1815);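 further: parasite growth measured after three days of incubation; plate controls were vehicle wells for no effect and reference inhibitor wells for full effect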
[6] = qHTS for differential inhibitors of proliferation of Plasmodium falciparum line 3D7 (AID 1876);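 further: parasite growth measured after three days of culture; 0% = vehicle wells and -100% = reference inhibitor wells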
[7] = qHTS for differential inhibitors of proliferation of Plasmodium falciparum line Dd2 (AID 1882); details: Potency: Plasmodium falciparum Dd2 proliferation inhibition;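 further: series mostly up to about 29 µM; compound exposure of 72 h on infected erythrocytes; plate controls were DMSO vehicle for no effect and 0.29 µM artemisinin for full effect; nearly all actives have a fitted effect of over 65% in size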
Procedure, shortened: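 RBC culture, 0.3% parasitemia / 2.5% Hct final; cpd added by pin tool in DMSO; 72 h, 37 C, 5% CO2; lysis buffer + SYBR Green I, o/n RT dark; FI 485/535; norm. to artemisinin 0.29 uM and DMSO.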

[8] = target: Ferritin light chain (Equus caballus) (UniProt P02791); test: qHTS Validation Assay for Identification of Novel General Anesthetics (AID 2323); further: series mostly up to about 77 µM; on the % scale 0 is the no-effect control and ±100 the full control effect
Procedure, shortened: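 Competitive displacement of profluorescent 1-aminoanthracene (1-AMA, 50% saturated solution in PBS) from 10 uM horse-spleen apoferritin. Compounds incubated 10 min at room temperature; fluorescence read at 380 nm excitation/535 nm emission, normalized to free 1-AMA and complex, fitted with four-parameter Hill equation.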

[9] = target: ATP-dependent DNA helicase Q1 (Homo sapiens) (UniProt P46063); test: qHTS Validation Assay for Inhibitors of RecQ-Like Dna Helicase 1 (RECQ1) (AID 2353);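 further: plate controls were DMSO vehicle for no effect and enzyme-free control for full effect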
Procedure, shortened: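 RECQ1T1 50 nM; forked duplex (20 bp + 30-nt ss tails) 200 nM, ATP 2 mM final; pH 8.0, 2 mM MgCl2, 2.5 ug/ml poly(dI-dC); 15 min compound preincubation; discontinuous kinetic read over 2 h at RT.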

[10] = target: RecQ-like DNA helicase BLM (Homo sapiens) (UniProt P54132); test: qHTS Validation Assay for Inhibitors of Bloom's syndrome helicase (BLM) (AID 2364);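 further: plate controls were DMSO vehicle for no effect and enzyme-free control for full effect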
Procedure, shortened: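 BLM 50 nM in 25 mM Tris-HCl pH 8.0, 5 mM NaCl, 2 mM MgCl2, 1 mM DTT, 0.01% Tween-20, 2.5 ug/ml poly(dI-dC); 15 min cpd preinc, RT. Start: 200 nM forked DNA + 2 mM ATP (final). TAMRA read, 2 reads 2 h apart.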

[11] = Validation screen for inhibitors of Lassa infection (AID 463096; calls by dose curve; further: on the % scale 0 is the no-effect control and ±100 the full control effect)
[12] = Quantitative high throughput screen for delayed death inhibitors of the malarial parasite plastid, 96 hour incubation (AID 488745);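 further: luciferase-expressing P. falciparum in erythrocytes at 2% hematocrit and 0.1% parasitemia; series mostly up to about 29 µM; on the % scale 0 is the no-effect control and ±100 the full control effect; nearly all actives have a fitted effect of over 70% in size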
Procedure, shortened: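 Luciferase-expressing P. falciparum, infected RBCs 2% Hct/0.1% parasitemia (final); 96 h cpd exposure, 37 C, 5% CO2; RPMI 1640 + 0.5% Albumax, bicarbonate, gentamycin. Readout: luminescence loss = growth inhibition.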

[13] = Quantitative high throughput screen for delayed death inhibitors of the malarial parasite plastid, 48 hour incubation (AID 488752); further: on the % scale 0 is the no-effect control and ±100 the full control effect; nearly all actives have a fitted effect of over 65% in size
Procedure, shortened: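 Luciferase-expressing P. falciparum in RBCs, 2% Hct, 0.1% parasitemia final; RPMI 1640 + 0.5% Albumax; 48 h, 37 C, 5% CO2; luminescence readout, signal drop = growth inhibition.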

[14] = target: M-phase phosphoprotein 8 (Homo sapiens) (UniProt Q99549); test: qHTS Validation Assay for Inhibitors for MPP8 Chromodomain Interactions with Methylated Histone Tails (AID 488949);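 further: AlphaScreen signal from MPP8 chromodomain bound to biotinylated H3K9me3 peptide; top concentration of the series differs between compounds; on the % scale 0 is the no-effect control and ±100 the full control effect; nearly all actives have a fitted effect of over 55% in size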
Procedure, shortened: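 MPP8 (50 nM) was preincubated with biotinylated H3(1-18)K9me3 peptide (50 nM) in PBS pH 7.4, 0.01% Tween-20 for 30 min at room temperature, then with compounds for 30 min; binding was detected by AlphaScreen.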

[15] = target: Transient receptor potential cation channel subfamily V member 1 (Homo sapiens) (UniProt Q8NER1); test: HTS Assay for Compounds that Act as Enhancers of the Vanilloid Receptor 1 (AID 488979); further: 0% is about no effect
Procedure, shortened: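 TRPV1-expressing cells loaded with Fluo-8 calcium dye; compounds added and calcium influx read kinetically for 3 min (agonist phase), then capsaicin at EC20 added and read 2 min more for enhancement. Fluorescence ex 480/em 520 nm.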

[16] = target: Thyrotropin receptor (Homo sapiens) (UniProt P16473); test: qHTS Assay for Antagonists of the Thyroid Stimulating Hormone Receptor (AID 488980); further: series mostly up to about 58 µM; 0% is about no effect
Procedure, shortened: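 HEK293 cells transfected with human TSHR, suspended in HEPES-buffered HBSS with 70 uM RO 20-1724, were treated with compounds plus TSH at EC80 (4 nM final). cAMP was measured by competitive HTRF (cryptate anti-cAMP antibody, cAMP-d2 acceptor).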

[17] = target: Thyrotropin-releasing hormone receptor (Homo sapiens) (UniProt P34981); test: qHTS for Small Molecule Agonists and Allosteric Enhancers of Human TRH Receptor: Validation Screen for Agonists (AID 493127;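 active means calcium activation more than 3 SD above the typical response in the agonist read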;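 further: intracellular calcium rise by fluo-8 fluorescence before TRH EC20 addition; 0% is about no effect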); details: TRH receptor agonist cell assay; at 2 µM; stronger effect = higher value
Procedure, shortened: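 Read-out: intracellular calcium release measured kinetically by FDSS (fluo-8, ex 480/em 530 nm), 1 reading/s after a 10-cycle baseline. TRHR cells, 2000/well, cultured 18 h at 33.5C, dye-loaded at room temp. Compound-evoked positive calcium signal flags agonists.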

[18] = target: Galactokinase (Homo sapiens) (UniProt P51570); test: qHTS Validation Assay for Inhibitors of Human Galactokinase (GALK) (AID 493189); further: 0% is about no effect
Procedure, shortened: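 GALK (5 nM) with 35 uM ATP and 100 uM galactose in HEPES pH8.0, MgCl2, NaCl, DTT, BSA; 1 h at room temperature. Residual ATP read by Kinase-Glo Plus luminescence after 10 min.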

[19] = target: Glucocorticoid receptor (Homo sapiens) (UniProt P04150); test: qHTS assay for small molecule agonists of glucocorticoid receptor signaling (AID 588532; active means well fitted curve in the direction sought with a large enough effect in the signal ratio, with a control signal flat; the % refers to the signal ratio;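 further: 100% = dexamethasone at 0.1 µM and 0% = DMSO only wells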); details: HeLa MMTV-bla, beta-lactamase ratio, agonist, 18 h; stronger effect = higher value; percent of dexamethasone control, DMSO zero
Procedure, shortened: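 MMTV-bla HeLa, beta-lactamase reporter; medium with 1% charcoal/dextran-stripped FBS; cpds up to 92 uM, 18 h, 37 C; CCF4 readout 460/530 nm; Hill fit → EC50, efficacy vs 0.1 uM dexamethasone = 100%.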

[20] = target: Peroxisome proliferator-activated receptor delta (Homo sapiens) (UniProt Q03181); test: qHTS assay for small molecule agonists of peroxisome proliferator-activated receptor delta signaling (AID 588534; calls by dose curve;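 further: 0% = DMSO basal wells and 100% = positive control agonist at 10 µM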)
Procedure, shortened: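 Titration series tested in agonist mode on beta-lactamase reporter cells; 18 hrs at 37 C after a 5 hr pre-incubation. Readout: CCF4 fluorescence, 2 hrs RT. Hill equation gives EC50 and maximal response.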

[21] = qHTS assay for small molecule antagonists of peroxisome proliferator-activated receptor delta signaling (AID 588535; active means well fitted inhibition curve with a large enough effect in the signal ratio, with a control signal flat, not every such curve was filed as active; the % refers to the signal ratio;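 on max response: cells co-treated with a PPAR-delta agonist as stimulator during compound exposure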); details: HEK293T PPARd-UAS-bla, beta-lactamase FRET ratio, 18 h; 460 nm channel
Procedure, shortened: (§1)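 Compounds tested in titration on PPAR-delta-UAS-bla HEK293T cells grown in charcoal/dextran-stripped serum (2%); beta-lactamase activity read via CCF4 emission at 460 and 530 nm.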

[22] = target: Peroxisome proliferator-activated receptor delta (Homo sapiens) (UniProt Q03181); test: as above
Procedure, shortened: as §1

[23] = target: Vitamin D3 receptor (Homo sapiens) (UniProt P11473); test: qHTS assay for small molecule antagonists of vitamin D receptor signaling (AID 588541; calls by dose curve)
Procedure, shortened: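 VDR-UAS-bla HEK293T cells (2000/well, 2% charcoal-stripped FBS) were treated with titrated compounds plus 1-alpha,25-dihydroxyvitamin D3 (50 nM or 3 nM final) for 16 h at 37 C. CCF4 beta-lactamase fluorescence was read; Hill fits gave IC50.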

[24] = target: Vitamin D3 receptor (Homo sapiens) (UniProt P11473); test: qHTS assay for small molecule agonists of vitamin D receptor signaling (AID 588543; calls by dose curve;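 further: 0% = DMSO basal and 100% = reference agonist control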)
Procedure, shortened: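 GeneBLAzer VDR-UAS-bla HEK293T cells in 2% charcoal-stripped FBS medium were dosed with compound titrations for 16 h at 37 °C; CCF4 β-lactamase readout (405 nm ex, 460/530 nm em). EC50 and efficacy from Hill fits, normalized to 50 nM calcitriol (100%) and DMSO (0%).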

[25] = target: Thyroid hormone receptor beta (Homo sapiens) (UniProt P10828); test: qHTS assay for small molecule agonists of thyroid hormone receptor beta signaling (AID 588545; calls by dose curve)
Procedure, shortened: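 Cells (2500/well) were seeded, incubated 4 hrs at 37 C, dosed with a compound series, incubated 18 hrs, loaded with CCF4 dye for 2 hrs at RT, then read for fluorescence. Data were scaled between DMSO (0%) and 10 nM T3 (100%).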

[26] = qHTS assay for small molecule antagonists of retinoid X receptor alpha signaling (AID 588546; active means well fitted inhibition curve with a large enough effect in the signal ratio, with a control signal flat, not every such curve was filed as active; the % refers to the signal ratio); details: HEK293T RXRa-UAS-bla, beta-lactamase ratio, antagonist mode; measured here: W530 green channel, cytotoxicity proxy
Procedure, shortened: (§2)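 Beta-lactamase reporter inhibition, read as CCF4 fluorescence ratio (ex 405, em 460/530 nm) after 2 h at RT. HEK293T UAS-bla cells, 2500/well, were stimulated with 9-cis-RA at 500 or 100 nM final alongside test compound for 18 h at 37 C.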

[27] = target: Retinoic acid receptor RXR-alpha (Homo sapiens) (UniProt P19793); test: as above; details: HEK293T RXRa-UAS-bla, beta-lactamase ratio, antagonist mode
Procedure, shortened: as §2

[28] = target: Thyroid hormone receptor beta (Homo sapiens) (UniProt P10828); test: qHTS assay for small molecule antagonists of thyroid hormone receptor beta signaling (AID 588547; active means well fitted inhibition curve with a large enough effect in the signal ratio, with a control signal flat, not every such curve was filed as active; the % refers to the signal ratio); details: TR-UAS-bla HEK293, beta-lactamase ratio, antagonist mode, 18 h
Procedure, shortened: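 TR-UAS-bla GripTite HEK293 cells in 2% charcoal/dextran FBS medium were preincubated 4 h at 37 C, given compound (0.59 nM to 92 uM) plus 0.4 nM T3 (final) for 18 h, then CCF4 for 2 h at RT; Hill fit gave IC50.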

[29] = qHTS assay for small molecule agonists of the antioxidant response element (ARE) signaling pathway (AID 651741; active means well fitted activation curve with a large enough effect in the signal ratio; the % refers to the signal ratio; further: potency means the concentration at half of the fitted maximal effect)
Procedure, shortened: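 Beta-lactamase reporter expression driven by the antioxidant response element in HepG2 cells was detected by fluorescence with LiveBLAzer B/G FRET substrate (2 h, room temperature) following 16 h compound treatment at 37 C.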

[30] = qHTS assay for small molecule activators of the p53 signaling pathway (AID 651743; active means well fitted activation curve with a large enough effect in the signal ratio, not every such curve was filed as active; the % refers to the signal ratio; further: series mostly up to about 92 µM; % of control where 0% means no effect); details: HCT-116 p53RE-bla, beta-lactamase FRET ratio, 16 h; activation: stronger effect = higher value
Procedure, shortened: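 Here HCT-116 cells with an integrated p53-responsive beta-lactamase gene were incubated with compounds (16 hours, 37 C) after a 5-hour plating period; beta-lactamase activity was detected as fluorescence intensity via B/G FRET substrate.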

[31] = target: Peroxisome proliferator-activated receptor alpha (Homo sapiens) (UniProt Q07869); test: qHTS assay for small molecule agonists of the peroxisome proliferator-activated receptor alpha (PPARalpha) signaling pathway (AID 651778); details: PathHunter PPARalpha complementation, chemiluminescence, 6 h; stronger effect = higher value; further: % of control where 0% means no effect
Procedure, shortened: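 Cells plated at 2,000/well and held overnight at 37 C, 5% CO2, then compound added by pin tool for 6 hr; after PathHunter detection reagent and 60 min at room temperature, chemiluminescence from enzyme complementation was read.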

[32] = qHTS assay for small molecule agonists of the antioxidant response element (ARE) signaling pathway measured by Nrf2-dependant transcriptional activity (AID 720636; active means well fitted curve in the direction sought with a large enough effect in the repeat runs; an effect the other way counts as inactive or inconclusive; further: % of control where 0% means no effect)
Procedure, shortened: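 In HepG2 cells engineered with an Nrf2-responsive luciferase gene, ARE induction was quantified as luminescence after 16 hr compound treatment at 37 C.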

[33] = qHTS assay for small molecule agonists of the antioxidant response element (ARE) signaling pathway measured by Nrf2-dependant transcriptional activity - cell viability counter screen (AID 720653; active means well fitted curve in the direction sought with a large enough effect in the repeat runs; an effect the other way counts as inactive or inconclusive; further: on the % scale 0 is the no-effect control and ±100 the full control effect); details: ARE-bla HepG2 viability, CellTiter-Glo ATP luminescence, 16 h; stronger effect = lower value
Procedure, shortened: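 ARE-bla HepG2 cells (2,000/well) rested 5 hrs at 37C/5% CO2, then exposed to compounds in DMSO for 16 hrs. Viability was read in the same wells as intracellular ATP by luminescence, 30 min at room temperature after reagent addition.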

[34] = qHTS assay for cell viability of HEK293 cells (AID 743288); details: ATP luminescence (CellTiter-Glo), 18 h; max response: stronger effect = lower value; further: on the % scale 0 is the no-effect control and ±100 the full control effect; nearly all actives have a fitted effect of over 50% in size
Procedure, shortened: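 After 18 h compound exposure at 37 C, parental HEK293 cells (2,000/well) are lysed with CellTiter-Glo and luminescence is read following 30 min at room temperature.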

[35] = qHTS assay for cell viability of the p53RE-bla HCT-116 cell line (AID 743292); further: on the % scale 0 is the no-effect control and ±100 the full control effect; nearly all actives have a fitted effect of over 55% in size
Procedure, shortened: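 Intracellular ATP of p53RE-bla HCT-116 cells measured by luciferase luminescence following 16 h compound incubation at 37 C; DMSO-only wells served as vehicle controls.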

[36] = target: Nuclear receptor subfamily 1 group I member 2 (Rattus norvegicus) (UniProt Q9R1A7); test: qHTS assay for small molecule activators of the rat pregnane X receptor (rPXR) signaling pathway (AID 651751; call rule not given here; further: 0% is about no effect); details: rPXR reporter cells, luciferase (One-Glo), 24 h

Chain of Peroxisome proliferator-activated receptor delta (Homo sapiens) (Q03181 whole entry, looked up): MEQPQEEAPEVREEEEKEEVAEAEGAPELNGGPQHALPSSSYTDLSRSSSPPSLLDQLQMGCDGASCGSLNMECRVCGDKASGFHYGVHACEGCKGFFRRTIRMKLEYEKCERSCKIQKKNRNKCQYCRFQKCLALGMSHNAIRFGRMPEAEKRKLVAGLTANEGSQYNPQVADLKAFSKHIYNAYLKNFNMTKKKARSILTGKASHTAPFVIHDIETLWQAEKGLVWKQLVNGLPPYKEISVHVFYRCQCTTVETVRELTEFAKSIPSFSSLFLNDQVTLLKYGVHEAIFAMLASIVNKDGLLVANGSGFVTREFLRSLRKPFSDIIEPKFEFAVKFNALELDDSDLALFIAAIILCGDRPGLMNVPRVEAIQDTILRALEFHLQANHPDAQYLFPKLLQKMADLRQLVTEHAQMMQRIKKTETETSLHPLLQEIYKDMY
Chain of Vitamin D3 receptor (Homo sapiens) (P11473 whole entry, looked up): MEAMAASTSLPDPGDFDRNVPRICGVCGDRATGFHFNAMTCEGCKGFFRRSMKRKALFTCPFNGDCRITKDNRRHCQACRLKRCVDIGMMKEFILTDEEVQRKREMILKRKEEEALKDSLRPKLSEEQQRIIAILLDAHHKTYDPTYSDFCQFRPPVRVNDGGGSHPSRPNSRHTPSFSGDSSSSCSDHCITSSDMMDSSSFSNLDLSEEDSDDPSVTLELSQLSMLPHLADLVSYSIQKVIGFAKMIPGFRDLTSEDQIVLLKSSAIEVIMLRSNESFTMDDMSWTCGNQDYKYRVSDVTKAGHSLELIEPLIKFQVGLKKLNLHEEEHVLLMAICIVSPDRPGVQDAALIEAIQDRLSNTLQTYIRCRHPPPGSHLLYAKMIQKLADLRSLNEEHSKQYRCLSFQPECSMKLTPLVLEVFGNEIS
Chain of Thyroid hormone receptor beta (Homo sapiens) (P10828 whole entry, looked up): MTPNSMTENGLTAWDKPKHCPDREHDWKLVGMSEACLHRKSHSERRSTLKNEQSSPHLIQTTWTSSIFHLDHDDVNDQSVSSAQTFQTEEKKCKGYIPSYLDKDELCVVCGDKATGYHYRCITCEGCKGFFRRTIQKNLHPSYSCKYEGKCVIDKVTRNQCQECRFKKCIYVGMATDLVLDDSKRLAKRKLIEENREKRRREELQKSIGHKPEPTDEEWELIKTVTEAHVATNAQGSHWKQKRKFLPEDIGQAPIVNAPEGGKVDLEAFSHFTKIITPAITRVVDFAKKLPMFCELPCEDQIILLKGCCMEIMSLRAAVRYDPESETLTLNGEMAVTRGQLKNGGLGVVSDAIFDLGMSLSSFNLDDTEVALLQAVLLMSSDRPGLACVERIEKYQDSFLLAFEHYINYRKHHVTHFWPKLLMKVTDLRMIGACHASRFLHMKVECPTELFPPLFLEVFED
Chain of Retinoic acid receptor RXR-alpha (Homo sapiens) (P19793 whole entry, looked up): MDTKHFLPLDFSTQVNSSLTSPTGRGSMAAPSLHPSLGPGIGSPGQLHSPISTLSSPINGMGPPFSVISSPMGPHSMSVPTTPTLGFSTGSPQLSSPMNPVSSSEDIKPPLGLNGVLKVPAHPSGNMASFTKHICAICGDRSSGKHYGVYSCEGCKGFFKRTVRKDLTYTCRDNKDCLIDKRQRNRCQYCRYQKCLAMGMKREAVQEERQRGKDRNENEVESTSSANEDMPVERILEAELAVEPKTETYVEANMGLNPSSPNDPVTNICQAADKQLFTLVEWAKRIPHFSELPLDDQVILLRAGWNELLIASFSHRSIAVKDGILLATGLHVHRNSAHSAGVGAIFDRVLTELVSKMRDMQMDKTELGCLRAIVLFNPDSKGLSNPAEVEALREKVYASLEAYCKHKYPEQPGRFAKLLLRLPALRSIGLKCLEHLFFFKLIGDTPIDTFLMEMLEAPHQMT
Chain of ATP-dependent DNA helicase Q1 (Homo sapiens) (P46063 whole entry, looked up): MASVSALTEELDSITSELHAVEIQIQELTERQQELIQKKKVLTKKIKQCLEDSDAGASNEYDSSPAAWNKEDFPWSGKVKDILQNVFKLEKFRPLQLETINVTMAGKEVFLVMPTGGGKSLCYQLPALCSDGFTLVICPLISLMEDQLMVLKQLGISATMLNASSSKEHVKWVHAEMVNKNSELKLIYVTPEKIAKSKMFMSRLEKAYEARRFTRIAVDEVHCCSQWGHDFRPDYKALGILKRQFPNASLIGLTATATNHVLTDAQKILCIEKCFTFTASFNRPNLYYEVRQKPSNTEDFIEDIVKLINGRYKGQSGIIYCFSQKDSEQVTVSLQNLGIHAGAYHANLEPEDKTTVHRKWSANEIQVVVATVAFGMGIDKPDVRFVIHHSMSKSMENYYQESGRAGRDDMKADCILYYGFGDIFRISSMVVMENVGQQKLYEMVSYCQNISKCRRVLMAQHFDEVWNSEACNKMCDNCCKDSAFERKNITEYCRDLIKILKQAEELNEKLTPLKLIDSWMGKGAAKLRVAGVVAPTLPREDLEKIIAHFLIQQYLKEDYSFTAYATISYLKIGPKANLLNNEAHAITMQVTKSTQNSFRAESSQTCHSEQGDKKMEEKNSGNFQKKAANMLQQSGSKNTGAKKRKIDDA
Chain of M-phase phosphoprotein 8 (Homo sapiens) (Q99549 whole entry, looked up): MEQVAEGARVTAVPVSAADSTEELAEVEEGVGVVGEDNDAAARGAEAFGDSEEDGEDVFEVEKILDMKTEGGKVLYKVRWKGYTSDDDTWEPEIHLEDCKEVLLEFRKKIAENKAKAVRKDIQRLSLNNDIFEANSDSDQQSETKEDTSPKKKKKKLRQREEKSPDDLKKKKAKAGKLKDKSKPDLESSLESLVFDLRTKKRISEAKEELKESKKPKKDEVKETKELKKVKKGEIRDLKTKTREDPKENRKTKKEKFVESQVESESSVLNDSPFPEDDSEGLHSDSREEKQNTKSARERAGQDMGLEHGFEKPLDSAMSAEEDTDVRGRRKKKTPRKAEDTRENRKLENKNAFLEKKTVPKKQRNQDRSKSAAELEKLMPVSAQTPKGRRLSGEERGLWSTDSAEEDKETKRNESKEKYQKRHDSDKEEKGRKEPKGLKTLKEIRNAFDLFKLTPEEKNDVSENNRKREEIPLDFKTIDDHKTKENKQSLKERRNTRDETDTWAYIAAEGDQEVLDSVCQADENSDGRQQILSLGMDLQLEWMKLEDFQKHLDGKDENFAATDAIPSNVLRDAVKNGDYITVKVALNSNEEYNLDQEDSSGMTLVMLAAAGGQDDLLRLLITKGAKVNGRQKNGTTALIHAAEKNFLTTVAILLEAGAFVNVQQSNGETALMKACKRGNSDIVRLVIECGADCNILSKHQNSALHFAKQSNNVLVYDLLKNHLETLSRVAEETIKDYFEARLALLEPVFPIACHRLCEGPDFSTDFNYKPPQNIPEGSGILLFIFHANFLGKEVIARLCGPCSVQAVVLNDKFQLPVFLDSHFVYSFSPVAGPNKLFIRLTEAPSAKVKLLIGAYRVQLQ
Chain of Thyrotropin receptor (Homo sapiens) (P16473 whole entry, looked up): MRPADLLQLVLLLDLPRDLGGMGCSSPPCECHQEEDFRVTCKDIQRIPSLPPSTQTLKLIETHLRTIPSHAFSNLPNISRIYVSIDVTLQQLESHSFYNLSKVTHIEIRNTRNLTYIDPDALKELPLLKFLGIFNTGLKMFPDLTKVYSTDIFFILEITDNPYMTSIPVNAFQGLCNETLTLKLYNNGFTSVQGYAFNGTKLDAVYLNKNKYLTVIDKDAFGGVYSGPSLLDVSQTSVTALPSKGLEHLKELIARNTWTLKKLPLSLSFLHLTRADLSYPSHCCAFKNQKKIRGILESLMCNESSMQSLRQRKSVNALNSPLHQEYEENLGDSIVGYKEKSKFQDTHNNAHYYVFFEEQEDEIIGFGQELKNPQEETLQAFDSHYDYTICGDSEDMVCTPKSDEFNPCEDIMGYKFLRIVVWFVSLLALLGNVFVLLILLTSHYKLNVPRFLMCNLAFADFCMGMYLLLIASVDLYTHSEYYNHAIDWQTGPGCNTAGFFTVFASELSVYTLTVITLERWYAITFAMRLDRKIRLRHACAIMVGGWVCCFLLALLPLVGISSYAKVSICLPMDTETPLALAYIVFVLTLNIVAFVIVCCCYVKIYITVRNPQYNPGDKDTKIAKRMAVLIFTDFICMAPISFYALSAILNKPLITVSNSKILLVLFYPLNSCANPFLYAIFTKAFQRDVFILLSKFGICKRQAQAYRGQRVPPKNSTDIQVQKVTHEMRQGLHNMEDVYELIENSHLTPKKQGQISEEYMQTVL
Chain of Transient receptor potential cation channel subfamily V member 1 (Homo sapiens) (Q8NER1 whole entry, looked up): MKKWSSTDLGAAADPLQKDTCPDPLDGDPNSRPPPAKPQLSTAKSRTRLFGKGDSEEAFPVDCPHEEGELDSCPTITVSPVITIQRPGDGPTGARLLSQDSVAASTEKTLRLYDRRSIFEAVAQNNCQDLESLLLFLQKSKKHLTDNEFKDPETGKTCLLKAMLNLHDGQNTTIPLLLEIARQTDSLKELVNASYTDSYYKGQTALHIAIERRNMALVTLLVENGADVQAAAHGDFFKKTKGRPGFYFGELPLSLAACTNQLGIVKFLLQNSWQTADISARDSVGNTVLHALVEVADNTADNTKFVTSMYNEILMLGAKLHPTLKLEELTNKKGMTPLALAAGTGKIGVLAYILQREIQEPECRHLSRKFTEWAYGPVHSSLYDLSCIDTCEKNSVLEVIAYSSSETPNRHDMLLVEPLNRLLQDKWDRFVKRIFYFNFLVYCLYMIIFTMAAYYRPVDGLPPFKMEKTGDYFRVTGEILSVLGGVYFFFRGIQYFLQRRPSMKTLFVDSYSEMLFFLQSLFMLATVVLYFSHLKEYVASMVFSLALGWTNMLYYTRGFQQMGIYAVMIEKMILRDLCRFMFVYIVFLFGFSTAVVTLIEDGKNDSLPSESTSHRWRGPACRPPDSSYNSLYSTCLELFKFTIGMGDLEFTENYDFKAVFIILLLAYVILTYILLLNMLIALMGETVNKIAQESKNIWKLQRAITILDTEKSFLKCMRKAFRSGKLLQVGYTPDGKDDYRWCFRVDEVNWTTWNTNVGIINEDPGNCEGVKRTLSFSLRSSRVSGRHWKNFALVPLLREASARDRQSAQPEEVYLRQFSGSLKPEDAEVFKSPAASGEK

O=C(Nc1ccccc1F)N[C@H]1N=C(c2ccccc2)c2ccccc2NC1=O
inactive: Potency [1]

O=C(O)C1C2CCC(O2)C1C(=O)O (stereo unspecified)
-24.5%: max response [26]
active: Potency [29] 27.3 µM
inactive: Potency [2] | outcome [3] | Potency [4] | Potency [5] | Potency [6] | Potency [7] | Potency [8] | outcome [9] | outcome [10] | Potency [11] | Potency [12] | Potency [13] | Potency [14] | outcome [15] | outcome [16] | activation [17] 1.38% | outcome [18] | activation [19] -13.9% | outcome [20] | Potency [22] | outcome [23] | outcome [24] | outcome [25] | max response [27] -26.2% | activity change % (negative = inhibition) [28] -12% | activation [30] 4.04% | max response [31] -0.146% | outcome [32] | max response [33] -12.2% | max response [34] -14.9% | Potency [35] | max response [36] 4.79%
16.5%: max response [21]
